One assay deals with PIP5KL1. Briefly: pooled miR-30 sensor sort-seq; sequence = guide strand. The following applies: shRNA.
TTGATGTCATACCTCTCGGAGA came in with a sensor-assay potency score (higher = more potent) of -1.04. The same measure, in the same setting: to TAATCCAGCACGTTGAGCTCCC belongs -0.232; to TGTCTTCCACAGGTGCTCCAGC, -0.631; to TAGCGCAGTGTCTTCCACAGGT, 0.0204. Same read-out and setting: to TTTGATGTCATACCTCTCGGAG belongs -0.872; to TATCCAGTTCCATCTGGCGGAG, -1.65; to TTGCGGAGCCCGTAGACTGTGG, -1.6. As for TTGGGCTCTCGACTCTTCCGGG, the sensor-assay potency score (higher = more potent) was -0.549. The same measure, in the same setting: to TATCAGGAGGCTGTAATCCAGC belongs -1.11; to TTTGGGCTCTCGACTCTTCCGG, -0.891; to TTGAGCTCCCGGAGGAAGGTGG, -0.608.

For TACCTCTCGGAGATGCGGCCGG, the sensor-assay potency score (higher = more potent) is -0.502.

The target of a further assay is PITPNM3. Described as above. The following applies: shRNA.
TTCTCCTTGATGCTCGTCCAGT yielded a sensor-assay potency score (higher = more potent) of -0.95. On the same count and under the same terms, to TTCAGGTGAGAGACAAGCGAGA belongs -0.748; to TTGCTGAGACGCTTGCTGCTGG, -0.433. Same read-out and setting: to TAGACAGAGATGTCCTTCGTGG belongs -0.052; to TTACGAAGCCACTTCTCCCGGG, -0.085; to TTTGCTGAGACGCTTGCTGCTG, -0.757. Still for that read-out and setting: to TTCAGCAGCAATCACATCATTG belongs -1.64; to TTCCTCGCTGTCTTCGTGGATC, -1.05.

These data come from the OligoGym collection.
Also: reference of the scale not given here.
